The record followed here is PubChem BioAssay AID651956 (Broad Institute, 2012).

This assay in a line: activation of miR-122 Renilla sensor silencing – cell-based, Huh7 psiCHECK-miR122, Renilla luciferase, cherry-picked, dose response (AID 651956).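 Also: Renilla luciferase from a miR-122 sensor reporter so lower signal means miR-122 activation.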

Entries with a potency or affinity are not part of this list. Inconclusive results are not listed. The source made the active and inactive calls.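 The calls were made as follows: active = in every test run, a fitted half-maximal concentration for signal decrease at or below twice the highest tested concentration; inconclusive = runs disagree, flat 30 to 70% decrease, or poor fit; inactive = the rest.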

For the compound `C/C=C/c1ccc([C@H]2[C@@H](CO)N(C(C)=O)[C@@H]2CN(C(=O)COC)C(C)C)cc1`, the result was inactive.
Consider `COC(=O)c1c(N)nc(C)n1-c1ccc(OC)cc1`, for which the call was inactive.
As for `CN1C(=O)c2cc(NC(=O)c3ccc4c(c3)OCO4)ccc2OC[C@H]2O[C@H](CC(=O)O)CC[C@@H]21`, the result was inactive.
In the case of `C/C=C/c1ccc([C@@H]2[C@@H](CN(C)C(=O)CC)N(C(=O)NC(C)C)[C@H]2CO)cc1`, the outcome was inactive.
`Cn1c(NC(=O)c2ccco2)c(-c2ccccc2Cl)c(=O)c2ccccc21`: the compound was classed as inactive.
Under `CN(C[C@H]1[C@H](c2ccccc2)[C@@H](CO)N1CC1CC1)C(=O)c1cccc(F)c1` stands “inactive”; under `N#Cc1ccc(C(=O)Nc2ccc(N3CCN(C(=O)c4ccco4)CC3)cc2)c(F)c1`, “inactive”; under `CNC(=O)c1nc(C)n(-c2cc(Cl)cc(Cl)c2)n1`, “inactive”.
Regarding `Cc1onc(-c2ccccc2)c1C(=O)NCc1ccccn1`, the outcome was inactive.
Regarding `CNC(=O)C[C@@H]1CC[C@@H]2[C@H](COc3ccc(NC(=O)NC(C)C)cc3C(=O)N2C)O1`, the outcome was inactive.
Regarding `COc1ccc(NC(=O)Cn2nnc(C(=O)NCc3ccccc3OC)c2N)cc1Cl`, the outcome was inactive.
Turning to `C[C@@H]1CN([C@@H](C)CO)S(=O)(=O)c2ccc(C3=CCCC3)cc2O[C@@H]1CN(C)C(=O)c1ccc(F)cc1`, the call was inactive.
Turning to `COC(=O)C[C@@H]1CC[C@H]2[C@@H](COc3ccc(NC(=O)c4ccc(C(F)(F)F)cc4)cc3C(=O)N2C)O1`, the outcome was inactive.
Under `CC(C)C(=O)Nc1ccc2c(c1)C(=O)N(C)[C@H]1CC[C@@H](CC(=O)NCCCN(C)C)O[C@H]1CO2` stands “inactive”.
In the case of `COC(=O)c1nn(-c2ccccc2)c(Sc2ccc(Cl)cc2)c1/C=N/O`, the result was inactive.
As for `CN1C(=O)c2cc(NC(=O)c3cccs3)ccc2OC[C@@H]2O[C@H](CC(=O)NCCN3CCCCC3)CC[C@H]21`, the outcome was inactive.
Take `CC(C)N(C[C@@H]1N[C@@H](CO)[C@@H]1c1ccccc1)S(=O)(=O)c1ccccc1`: the call was inactive.
Regarding `N#Cc1c(N)nc2c(c1-c1cccs1)CCCC2`, the compound was called inactive.
As for `CCCC(=O)Nc1ccc2c(c1)C(=O)N(C)[C@@H]1CC[C@@H](CC(=O)NCC(F)(F)F)O[C@H]1CO2`, the compound was called inactive.
Regarding `Cc1cnc(NC(=O)c2cc3c(C)nn(-c4ccccc4)c3s2)s1`, the compound was classed as inactive.
Under `Cc1ccc(-c2nnn(CC(=O)N(CC(=O)NCC3CCCO3)c3ccccc3)n2)o1` (centres undefined) stands “inactive”.
On to `CC(C)CC#Cc1ccc2c(c1)O[C@H](CN(C)C(=O)c1cnccn1)[C@H](C)CN([C@H](C)CO)S2(=O)=O`, for which the compound was classed as inactive.
Take `COc1cccc(CNC(=O)C[C@H]2CC[C@@H]3[C@H](COc4ccc(NC(C)=O)cc4C(=O)N3C)O2)c1`: the result was inactive.
Take `CN1C(=O)c2cc(NC(=O)c3ccccc3F)ccc2OC[C@H]2O[C@@H](CC(=O)NCc3ccc4c(c3)OCO4)CC[C@@H]21`: the compound was classed as inactive.
Consider `CC(C)C(=O)Nc1ccc2c(c1)C(=O)N(C)[C@H]1CC[C@H](CC(=O)Nc3cccc(F)c3)O[C@@H]1CO2`, for which the outcome was inactive.
As for `COC(=O)C[C@H]1CC[C@@H]2[C@@H](COc3ccc(NC(=O)c4ccc(F)c(F)c4)cc3C(=O)N2C)O1`, the compound was classed as inactive.
For the compound `COC(=O)C[C@H]1CC[C@H]2[C@H](COc3ccc(NC(=O)c4cccc(F)c4)cc3C(=O)N2C)O1`, the compound was classed as inactive.
For the compound `CCNC(=O)Nc1ccc2c(c1)C(=O)N(C)[C@H]1CC[C@H](CC(=O)Nc3cccc(F)c3)O[C@@H]1CO2`, the call was inactive.
Regarding `CCCNC(=O)C[C@H]1CC[C@@H]2[C@H](COc3ccc(NS(=O)(=O)c4ccccc4C)cc3C(=O)N2C)O1`, the compound was classed as inactive.
Regarding `COCC(=O)N(C[C@@H]1N[C@H](CO)[C@H]1c1ccc(C2=CCCC2)cc1)C(C)C`, the call was inactive.
For the compound `Cc1ccc(C2CC(C(F)(F)F)n3nc(C(=O)NCc4ccco4)cc3N2)cc1` (centres undefined), the compound was called inactive.
`CCNC(=O)C[C@H]1CC[C@H]2[C@@H](COc3ccc(NC(=O)c4ccccc4)cc3C(=O)N2C)O1`: the compound was called inactive.
With `COc1ccc(C(=O)N2C[C@H]3[C@@H](c4ccccc42)[C@@H](CO)N3C(=O)Cc2ccccn2)cc1`, the call was inactive.
In the case of `CCCNC(=O)C[C@@H]1CC[C@@H]2[C@@H](COc3ccc(NC(=O)c4ccc(C(F)(F)F)cc4)cc3C(=O)N2C)O1`, the result was inactive.
As for `O=C(c1ccco1)N1CCN(C2CC(=O)N(c3ccccc3)C2=O)CC1` (centres undefined), the outcome was inactive.
Take `CC(=O)Nc1ccc2c(c1)C(=O)N(C)[C@H]1CC[C@H](CC(=O)Nc3ccccc3Cl)O[C@@H]1CO2`: the compound was classed as inactive.
Under `COCC(=O)Nc1ccc2c(c1)C(=O)N(C)[C@H]1CC[C@@H](CC(=O)NC3CCCC3)O[C@H]1CO2` stands “inactive”; under `CCCC(=O)Nc1ccc2c(c1)C(=O)N(C)[C@@H]1CC[C@H](CC(=O)Nc3cn(C)nc3C)O[C@@H]1CO2`, “inactive”.
Under `CC(C)NC(=O)Nc1ccc2c(c1)C(=O)N(C)[C@@H]1CC[C@@H](CC(=O)NCC(F)(F)F)O[C@@H]1CO2` stands “inactive”; under `C/C=C/c1ccc([C@H]2[C@H](CO)N(C(C)=O)[C@H]2CN(C)C(=O)c2ccccn2)cc1`, “inactive”; under `COCC(=O)N1[C@H](CO)[C@H]2c3ccccc3N(C(=O)C3CC3)C[C@H]21`, “inactive”.
As for `COCC(=O)N(C[C@H]1N[C@@H](CO)[C@@H]1c1ccc(C2=CCCC2)cc1)C(C)C`, the compound was classed as inactive.
As to `COc1ccccc1C(=O)N1C[C@@H]2[C@H](c3ccccc31)[C@H](CO)N2CC1CCCC1`, the result was inactive.
Turning to `CN1C(=O)c2cc(NC(=O)c3ccccc3F)ccc2OC[C@H]2O[C@H](CC(=O)NCc3ccc4c(c3)OCO4)CC[C@@H]21`, the outcome was inactive.
With `Cc1ccc(-n2c(Cc3ccccc3)n[nH]c2=S)cc1`, the call was inactive.
Under `CC(=O)Oc1ccc2c(c1)C(=O)c1ccccc1CO2` stands “inactive”; under `CC(=O)N1[C@H](CN(C(=O)c2ccc(F)cc2)C(C)C)[C@H](c2ccccc2)[C@@H]1CO`, “inactive”.
For `C[C@H](CO)N1C[C@H](C)[C@@H](CN(C)Cc2ccc(C(F)(F)F)cc2)Oc2ccc(NS(=O)(=O)c3ccc(Cl)cc3)cc2CC1=O`, the result was inactive.
As to `N#CCc1c(C#N)c(N)nc(N2CCN(S(=O)(=O)c3ccccc3)CC2)c1C#N`, the result was inactive.
On to `CN1CCN(C(=O)C[C@H]2CC[C@@H]3[C@H](COc4ccc(NC(=O)c5cccs5)cc4C(=O)N3C)O2)CC1`, for which the call was inactive.
Under `CC#CCCCC(=O)Nc1ccccc1C(=O)O` stands “inactive”; under `CC(C)C(=O)Nc1ccc2c(c1)C(=O)N(C)[C@H]1CC[C@H](CC(=O)NCCc3ccccc3)O[C@H]1CO2`, “inactive”; under `O=c1c2cc(N3CCOCC3)ccc2[nH]c(=S)n1CCCN1CCCC1`, “inactive”.
Regarding `CN1C(=O)c2cc(NC(=O)c3cccc(C(F)(F)F)c3)ccc2OC[C@@H]2O[C@@H](CC(=O)NCCN3CCCC3)CC[C@@H]21`, the outcome was inactive.
For `CCN(CC)CCOc1cccc(C(C)C)c1`, the call was inactive.
As for `CCCNC(=O)C[C@H]1CC[C@@H]2[C@H](COc3ccc(NC(=O)c4cccs4)cc3C(=O)N2C)O1`, the call was inactive.
Take `CN1C(=O)c2cc(NC(=O)c3ccc(C(F)(F)F)cc3)ccc2OC[C@@H]2O[C@@H](CC(=O)NCc3ccc4c(c3)OCO4)CC[C@H]21`: the compound was called inactive.
For the compound `CO[C@H]1CN(C)C(=O)c2cc(NC(C)=O)ccc2OC[C@@H](C)N(C(=O)CC2CC2)C[C@H]1C`, the compound was called inactive.
With `CN(C)C(=O)C[C@@H]1CC[C@@H]2[C@@H](COc3ccc(NC(=O)C4CC4)cc3C(=O)N2C)O1`, the result was inactive.
Turning to `Cc1cccc(NC(=O)Nc2ccc3c(c2)C(=O)N(C)[C@H]2CC[C@@H](CC(=O)NCc4ccccc4Cl)O[C@H]2CO3)c1`, the outcome was inactive.
For the compound `NC(=O)c1csc(-c2ccncc2)n1`, the result was inactive.
As to `CNC(=O)C[C@H]1CC[C@@H]2[C@H](COc3ccc(NC(=O)Nc4cccc(F)c4)cc3C(=O)N2C)O1`, the result was inactive.
Turning to `O=C(CN1CCN(c2nc(-c3ccccc3)cs2)CC1)Nc1ccc2c(c1)OCO2`, the call was inactive.
With `COc1cccc(NC(=O)Nc2ccc3c(c2)C(=O)N(C)C[C@@H](OC)[C@@H](C)CN[C@H](C)CO3)c1`, the call was inactive.
Take `C[C@@H]1CN([C@@H](C)CO)C(=O)c2cccc(NC(=O)c3ccc(-c4nccs4)cc3)c2O[C@H]1CN(C)Cc1ccc2c(c1)OCO2`: the compound was called inactive.
For the compound `COCC(=O)Nc1ccc2c(c1)C(=O)N(C)[C@@H]1CC[C@H](CC(=O)Nc3cn(C)nc3C)O[C@H]1CO2`, the compound was called inactive.
With `CCC(=O)Nc1ccc2c(c1)C(=O)N(C)[C@@H]1CC[C@H](CC(=O)NCCN3CCCCC3)O[C@H]1CO2`, the call was inactive.
For the compound `CO[C@@H]1CN(C)C(=O)c2ccc(NC(=O)c3nc4ccccc4s3)cc2OC[C@H](C)N(Cc2cccnc2)C[C@H]1C`, the call was inactive.
Turning to `CCOc1ccc(-c2nnc(SCC(=O)Nc3ccc4c(c3)c3ccccc3n4CC)n2N)cc1`, the compound was called inactive.
Under `CN1C(=O)c2cc(NC(=O)c3ccc4c(c3)OCO4)ccc2OC[C@H]2O[C@@H](CC(=O)O)CC[C@@H]21` stands “inactive”; under `Cc1ccccc1NCN1C(=O)C2C3C=CC(C3)C2C1=O` (centres undefined), “inactive”.
`Cc1cccc(NC(=O)C[C@H]2CC[C@H]3[C@@H](COc4ccc(NC(=O)NC(C)C)cc4C(=O)N3C)O2)c1`: the compound was classed as inactive.
On to `CCCCc1cc(=O)oc2cc(C)cc(OC(C)C(=O)O)c12` (centres undefined), for which the result was inactive.
Regarding `COCCN(C[C@H]1[C@@H](c2ccccc2)[C@H](CO)N1C(=O)C1CCC1)C(C)=O`, the compound was called inactive.
In the case of `COCC(=O)Nc1ccc2c(c1)C(=O)N(C)[C@@H]1CC[C@@H](CC(=O)OC)O[C@@H]1CO2`, the compound was called inactive.
In the case of `COc1ccc(CNC(=O)NCCc2c[nH]c3ccccc23)cc1`, the outcome was inactive.
As to `CN1C(=O)c2cc(NC(=O)c3cccs3)ccc2OC[C@H]2O[C@@H](CC(=O)NCCN3CCCCC3)CC[C@@H]21`, the outcome was inactive.
Turning to `COCC(=O)Nc1ccc2c(c1)C(=O)N(C)[C@@H]1CC[C@H](CC(=O)NC3CCCC3)O[C@H]1CO2`, the compound was called inactive.
In the case of `COCC(=O)N(C)C[C@@H]1[C@H](c2ccc(-c3ccccc3)cc2)[C@@H](CO)N1C(C)=O`, the call was inactive.
